Source: article PMC7819943, “Rice protein-binding microarrays: a tool to detect cis-acting elements near promoter regions in rice”
In all, about 35,000 sequences were measured (“fluorescence intensity (a.u.)”: median about 10,000, highest 2% from about 52,000 on). The entries come from a sample that favours the highest values as a whole.

biological target: T1, OsWOX13 (Oryza sativa, UniProt Q5QMM3 1-267); assay: protein-binding microarray (RPBM); PBS, 2% BSA, 51.3 ng/ul salmon testes DNA, 50 uM zinc acetate, 200 nM TF, 25 C, 1 h; high values mean tight binding; details: protein: recombinant; tags: N-terminal polyhistidine and DsRed monomer fusion (pET32a); label: CyDye5-dUTP incorporated in the synthesized complementary strand; 3' TTTTT single-stranded linker to array surface; dsDNA, one strand shown
T1 sequence: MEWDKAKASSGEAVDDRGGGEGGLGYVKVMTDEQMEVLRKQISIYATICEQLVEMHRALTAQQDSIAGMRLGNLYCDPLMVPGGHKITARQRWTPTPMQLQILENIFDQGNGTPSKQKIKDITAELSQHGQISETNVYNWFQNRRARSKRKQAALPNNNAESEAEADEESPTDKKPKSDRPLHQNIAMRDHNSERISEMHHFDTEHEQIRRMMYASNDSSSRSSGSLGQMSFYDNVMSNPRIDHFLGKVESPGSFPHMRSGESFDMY
Method in brief: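 Ni–NTA purification followed expression in E. coli BL21-CodonPlus of transcription factors fused N-terminally to a polyhistidine tag and DsRed. At 200 nM in PBS with 2% BSA, salmon testes DNA and 50 µM zinc acetate, the protein was incubated for 1 h at 25 °C with a custom Agilent array that had been primer-extended with Cy5-dUTP and blocked with 2% BSA. After washing, the array was read on an Axon 4000B scanner. The binding signal is per-feature fluorescence intensity in arbitrary units.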

Sequence	binding signal
CAGTGTGATTTAAGAATTTTCAACTGTAAAAGAATAGGAGCGGAGTCACCTAGTGCAG	10000 fluorescence intensity (a.u.)
ACAATGATTGATTAATGTTTGATAGTAACAGCCATGAGAGCGGAGTCACCTAGTGCAG	58800 fluorescence intensity (a.u.)
GGCGCACTGATTGTTCATGATTGATGCAGTGATCCGGGCACGGAGTCACCTAGTGCAG	59600 fluorescence intensity (a.u.)
TTTATAACATTGTTAATTGATTAGGCATGCAATGCCATATCGGAGTCACCTAGTGCAG	32300 fluorescence intensity (a.u.)
GAATTGATGGAATTTAGGCCGCCAGCAAGCAAAGACCGAGCGGAGTCACCTAGTGCAG	13300 fluorescence intensity (a.u.)
ATTGATTGACCGAGCGCACTACTCTTTATCTTTTCGATTGCGGAGTCACCTAGTGCAG	64900 fluorescence intensity (a.u.)
TCCAAATCCTACAATAATTGATTGAATCAAACACAGAAAGCGGAGTCACCTAGTGCAG	41200 fluorescence intensity (a.u.)
CCAAATTTGGTAATTTAGAATTTGAACTAGCGTGAGAAAACGGAGTCACCTAGTGCAG	19800 fluorescence intensity (a.u.)
ACATATCTTAAGATTGATGAAGTCACCACGAACGCCTCGCCGGAGTCACCTAGTGCAG	11700 fluorescence intensity (a.u.)
CACTTGATTAATTTATCCTCTCCTCGCGTCGCTGTCGCGTCGGAGTCACCTAGTGCAG	52700 fluorescence intensity (a.u.)
TTTGATTTAATTTGTTCTGCAAACAGTCCGGAAAATGCCTCGGAGTCACCTAGTGCAG	53500 fluorescence intensity (a.u.)
CCTTAATTTTCAGTGTTAGTAATTTTCATTAACTAATTCTCGGAGTCACCTAGTGCAG	16200 fluorescence intensity (a.u.)
ATAGCTATATCAATCTAGAATTGGATTAGATATATCTCGACGGAGTCACCTAGTGCAG	6040 fluorescence intensity (a.u.)
TGGGTGATTGATTAGTACTACTGCTGCATCTGCACTGCATCGGAGTCACCTAGTGCAG	38400 fluorescence intensity (a.u.)
AAAGCATTCATGTTAATTTTCTCCTAACTCAAATCGAATGCGGAGTCACCTAGTGCAG	3260 fluorescence intensity (a.u.)
ATCATAATTAAATATATTTTCATAATAAATTTGTCTTTAGCGGAGTCACCTAGTGCAG	31000 fluorescence intensity (a.u.)
CGTGATTAGAATCCATCTCCGACCGACCGCACATACAAAGCGGAGTCACCTAGTGCAG	43300 fluorescence intensity (a.u.)
TAATATTTAAATTAAACCTATAATCAAGCAGATGATTTATCGGAGTCACCTAGTGCAG	8840 fluorescence intensity (a.u.)
GATCAAAAGAAATTTGCCAAATTTACTGCTTTGTGATGGGCGGAGTCACCTAGTGCAG	3610 fluorescence intensity (a.u.)
ACGTTTAATATTTATAATTAATTTTCAAACATCCGATGTGCGGAGTCACCTAGTGCAG	19300 fluorescence intensity (a.u.)
TCAAATATGACTAAATTAGTAGTTAAGTAGTATGGGAGAACGGAGTCACCTAGTGCAG	13400 fluorescence intensity (a.u.)
GATTAATTAGGCTCAATATATTCATCTCGCGAATTAGTCCCGGAGTCACCTAGTGCAG	33000 fluorescence intensity (a.u.)

Sequence	binding signal
CAAAATTAAACTTTAAAATTCAGACTTCAGACTCCAGTGCCGGAGTCACCTAGTGCAG	13400 fluorescence intensity (a.u.)
TTTAATTGGTTAAATGAACTATGTAATGTTATAATTATATCGGAGTCACCTAGTGCAG	33200 fluorescence intensity (a.u.)
AATGTGAGCATGTGATTTAAATTTGAGAAAATTCAACTTGCGGAGTCACCTAGTGCAG	3660 fluorescence intensity (a.u.)
ACATTGACACCAATCTTGAACATAATAGCGCATTACAGTACGGAGTCACCTAGTGCAG	7300 fluorescence intensity (a.u.)
TTAAATGATAGAAATACAATTATTACGGAATAGAATGTAGCGGAGTCACCTAGTGCAG	29100 fluorescence intensity (a.u.)
GGTATGATAAACTTGACTAATTATACCATTGGATCATTGTCGGAGTCACCTAGTGCAG	11000 fluorescence intensity (a.u.)
CTAATGACGAGATTAATTAGGCTTAATAAATTCGTCTCGCCGGAGTCACCTAGTGCAG	54800 fluorescence intensity (a.u.)
TCTTGCCAACTGATTGATCGATCCTGGAAGCTTGCTGCTGCGGAGTCACCTAGTGCAG	37900 fluorescence intensity (a.u.)
TTTATAATTAGTATCAAAACATCCGATATGATAGTTACTTCGGAGTCACCTAGTGCAG	17100 fluorescence intensity (a.u.)
TTTCTGATTTACGTGGCTTGTGAGTAGGGCGCCTCCTCATCGGAGTCACCTAGTGCAG	8000 fluorescence intensity (a.u.)
TGAGTAAATGTGTTGTTGTTAATTGCTATATGTACAGTTGCGGAGTCACCTAGTGCAG	5280 fluorescence intensity (a.u.)
GACATATTGTCACCGGTTTTGATTAGTTGTGGATATCTGGCGGAGTCACCTAGTGCAG	6960 fluorescence intensity (a.u.)
GAGCAATTAGGCTTAAAAGATTCGTCTCGCAAATTAGTCGCGGAGTCACCTAGTGCAG	3540 fluorescence intensity (a.u.)
GACAGTTTGATTTCCTCTTGTGTTTATGCATTATTTTGTGCGGAGTCACCTAGTGCAG	3640 fluorescence intensity (a.u.)
AAGTGATTGCCCTGGCTCAGAGTTGAGTAAACAATCAGGCCGGAGTCACCTAGTGCAG	19900 fluorescence intensity (a.u.)
GTGTAATTATACTATAATTGTACTGTAATTACATCTGTCACGGAGTCACCTAGTGCAG	56600 fluorescence intensity (a.u.)
ATAAGTTAATTTAAATAAATGGAGTAGAATATTATGATAGCGGAGTCACCTAGTGCAG	26300 fluorescence intensity (a.u.)
TAATTAAATTGTCATATCACTTCTTAACTTATTGGACTAACGGAGTCACCTAGTGCAG	5280 fluorescence intensity (a.u.)
TTAATGACTATTTAGTTGACATGTAAGAAACAGGGGATTTCGGAGTCACCTAGTGCAG	3450 fluorescence intensity (a.u.)
AGAGAATTGAATTAATCCGTGTGATATATCACTAAAATTCCGGAGTCACCTAGTGCAG	5900 fluorescence intensity (a.u.)
AATTAACAATTTACCAAATTATTAGTTATCAACACTAATTCGGAGTCACCTAGTGCAG	11300 fluorescence intensity (a.u.)
ATGGACTAATTATGCTCAAAAGATTCGTCTCACGATTTACCGGAGTCACCTAGTGCAG	16800 fluorescence intensity (a.u.)
